Source: PubChem BioAssay (several laboratories)
Only some compounds are listed: those with a hit (about 0.99% of all), similar ones and a draw of the others.
Cardiac RTF inh = cardiac RTF calcium sensitivity inhibitors, primary screen, biochemical, IANBD-TnC fluorescence, EC70 calcium | 0.12% of 340,000 active | Troponin I, cardiac muscle (Homo sapiens) + Troponin T, cardiac muscle (Homo sapiens) + … | IANBD-labeled cardiac RTF, Ca2+ fluorescence | inhibition, % at 7.15 µM | AID 493244, 2011;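 active = inhibition above the mean inhibition of all tested compounds plus 3 SD, cut at about 17% in these data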;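 note: assay run at fixed EC70 calcium of 1.6 mM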
LANA-H2B inh = blockers of LANA interaction with H2A/H2B – biochemical, FP readout, HTS, primary screen | cell-free LANA-H2A/H2B peptide, fluorescence polarization | 0.6% of 320,000 active | AID 2629, 2010 | Protein LANA1 (Human herpesvirus 8 type P (isolate GK18)), Q9QR71 | inhibition, % (test concentration not listed); in the data active = inhibition mostly above about 10%, no sharp cut-off; inactive = mostly below about 6.7%
C-LANA FP = inhibitors of KSHV C-LANA binding to DNA, primary screen, biochemical, fluorescence polarization, FAM-LBS DNA, MBP-C-LANA, single point. Kaposi's sarcoma herpesvirus LANA C-terminal domain (residues 932-1162) DNA binding. inhibition, % at 9 µM. 0.078% of 340,000 active. AID 504423, 2011;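 active = highest replicate inhibition at or above 60% at 9 µM, even if other replicates fall short; inactive = all replicates below 60% inhibition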;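 note: 0% = neutral control wells and 100% = 4 µM acridine orange control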
RTF Ca sens act = cardiac RTF calcium sensitivity activators, primary screen, biochemical, IANBD-TnC fluorescence, EC20 calcium | Troponin I, cardiac muscle (Homo sapiens) + Troponin T, cardiac muscle (Homo sapiens) + … | IANBD-labeled TnC RTF fluorescence at EC20 calcium; 0% EC20 calcium, 100% full calcium | activation, % at 7.2 µM | 0.24% of 340,000 active;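 active = activation above the mean over all tested compounds plus 3 SD, cut at about 30% in these data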;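 note: rise in fluorescence read as greater calcium sensitivity of cardiac thin filaments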
Keap1-Nrf2 PPI = Keap1-Nrf2 protein-protein interaction inhibitors, primary screen, biochemical, fluorescence polarization, single point | AID 504523, 2011 | inhibition, % at 9.4 µM | Kelch-like ECH-associated protein 1 (Homo sapiens), Q14145 | 0.15% of 340,000 active | Keap1 Kelch-Nrf2 peptide fluorescence polarization, 1536-well; in the data active = inhibition above about 12%;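 note: human Keap1 Kelch domain with fluorescein labeled Nrf2 9mer peptide probe; 0% = neutral control wells and 100% = peptide positive control; higher means more block of Keap1 binding to Nrf2 peptide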
Numbers without * were called inactive; · = not tested or not shown; ! = a repeat was not active.

SMILES	Cardiac RTF inh	LANA-H2B inh	C-LANA FP	RTF Ca sens act	Keap1-Nrf2 PPI
CC(=O)N1c2ccccc2C(C)(c2ccccc2)CC1(C)C (stereo unspecified)	-0.9	-0.2	0.4	-4.0	-3.6
COc1ccc(NC(=O)CN(C)C(=O)/C=C/c2ccc(S(=O)(=O)N3CCCCCC3)cc2)cc1	-0.1	110.3*	-0.1	1.6	-0.8
CN(CC(=O)Nc1ccccc1Br)C(=O)c1ccncc1	9.8	28.8*	4.1	1.7	0.1
CC(C(=O)Nc1ccc(S(=O)(=O)N2CCCC2)cc1)N1CCN(C(=O)c2ccco2)CC1 (stereo unspecified)	-5.1	-3.3	-0.3	1.3	-0.7
Cc1ccc(C)c(OCCC(=O)NNC(=O)c2ccncc2)c1	-3.5	-9.7	-0.1	1.0	-0.9
CCN(CCCNC(=O)C1c2ccccc2C(=O)N(CCOC)C1c1ccc(F)cc1)Cc1ccccc1 (stereo unspecified)	-8.6	-0.2	83.2*	0.8	3.1
CCn1c2ccccc2c2nc3cc(S(=O)(=O)N4CCOCC4)ccc3nc21	-10.8	·	1.1	15.4	0.0
CCC(=O)OCCn1c(Br)nc2c1c(=O)[nH]c(=O)n2C	4.5	-0.2	-0.6	-6.0	-3.7
CC(C)CC(NC(=O)C(NC(=O)OC(C)(C)C)C(C)C)C(=O)NC(CCC(=O)OCc1ccccc1)C(N)=O (stereo unspecified)	8.9	21.0*!	1.3	4.5	0.9
Cc1c(C(C)NC(=O)c2cc(COc3cccc4cnccc34)on2)cnn1C (stereo unspecified)	-6.2	24.7*	1.0	-3.1	1.8
CN1CCN(S(=O)(=O)c2ccc(Nc3ccc(F)cc3)c([N+](=O)[O-])c2)CC1	3.9	-0.5	0.6	8.5	-2.7
O=C(N/N=C/c1ccc[nH]1)c1cc2ccccc2cc1O	-4.3	-2.9	-0.6	-3.9	-4.6
COC(=O)C(C(C)C)N1CCc2c(C)nc3c(C#N)cnn3c21 (stereo unspecified)	9.3	59.9*	-0.7	1.7	-3.1
CCCOc1ccc(N)cc1N	-46.8	4.9	2.9	32.5*	0.8
COc1ccc(NC2CCCN(C(=O)COc3ccc(C)cc3)C2)cc1 (stereo unspecified)	-7.0	0.6	0.3	2.5	-2.5
COc1ccc(-n2c(C)cc(/C=C3\SC(=S)N(Cc4ccco4)C3=O)c2C)cc1	-26.8	-4.4	2.7	31.1*	-4.8
CC1=C(O)C(=O)C(C2=C(O)C(=O)C(C)=C(O)C2=O)=C(O)C1=O	7.8	·	61.4*	-4.7	-1.8
COc1ccc(NC(=S)N2CCN(C(=O)c3ccco3)CC2)cc1	-11.6	0.1	0.7	0.8	-3.9
CCCCn1nnnc1SCC(=O)Nc1cccc(C)c1	-7.2	0.7	-0.5	4.1	-1.0
C=CCn1c(SC2CCOC2=O)nc2sc(C)c(C)c2c1=O (stereo unspecified)	-3.8	4.0	-0.2	10.0	-1.4
CN(C)S(=O)(=O)N(CC(=O)NCCSCc1ccccc1)c1ccccc1	-10.4	1.1	1.8	-3.2	2.2
Nc1nc(SCc2c(Cl)cccc2Cl)n[nH]1	-32.4	-6.8	0.5	0.1	2.3
Cc1cc(C)n(CC(O)Cn2c3ccccc3c3ccccc32)c(=O)n1 (stereo unspecified)	7.8	-0.7	-0.5	-9.2	1.3
CC(C)CC(NC(=O)C(NC(=O)OC(C)(C)C)C(C)C)C(N)=O (stereo unspecified)	5.2	-2.5	2.1	-3.5	4.2
O=C(Nc1cccnc1)c1cc(-c2cccs2)on1	1.0	91.8*	0.8	-3.5	-3.8
CCC1(CC)NC(=O)N(CC(=O)OCC(=O)Nc2ccccc2[N+](=O)[O-])C1=O	5.1	3.8	0.7	-0.5	-0.4
CCN(CC)c1ccc(SS(=O)(=O)O)cc1	-12.7	35.0*!	-0.5	-3.2	-5.1
O=C(O)CSCC(=O)N1CCCN(c2nc3ccc(Cl)cc3s2)CC1	-0.5	-0.4	0.5	-3.0	-2.9
